From PubChem BioAssay AID720488 (Milwaukee Institute for Drug Discovery, 2013)
In all, about 16,000 compounds went through this assay and about 960 (6%) were called active. What follows is part of a selection rich in actives, with near analogues and random picks from the rest. Unmarked numbers belong to inactive results.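 Rule for the calls: active = compound fluorescence over control fluorescence at most 0.8, a quencher, or at least a set upper limit, an enhancer; inactive = ratio between 0.8 and the set upper limit.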

Assay: fluorescence interference in NS3h DNA assay – biochemical, ChemBridge library, Cy5 readout, artefact control for HCV NS3 helicase inhibitor project (AID 720488)
Conditions: Cy5-dT15 DNA with NS3h, at 100 µM, actives lie on both sides, signal over control mean, under 1 quenches

Structure (SMILES)	fluorescence interference ratio
O=C(CCN1C(=O)/C(=C/c2cccs2)SC1=S)NC12CC3CC(CC(C3)C1)C2	0.998
Cc1ccc(C2Nc3ccccc3C(=O)N2c2ccccc2)cc1 (stereo not given)	0.912
NC(=O)NC(c1ccccc1)c1ccc(I)cc1 (stereo not given)	1.01
CSc1ccccc1NC(=O)CSc1nc2ccccc2o1	0.737 (active)
O=C1OC(c2ccc(F)cc2)=N/C1=C\c1ccc2c(c1)OCO2	1.09
COc1ccc(S(=O)(=O)Nc2cc(Br)c(O)c(Br)c2)cc1	0.972
COc1cc(NC(=O)c2ccc(Br)cc2)cc([N+](=O)[O-])c1	0.953
CS(=O)(=O)N(CC(=O)N1CCOCC1)c1ccccc1Cl	0.989
CCOC(=O)c1[nH]c(=O)[nH]c1CSc1nccn1C	1.03
Cc1cccc(N2C(=O)S/C(=C/c3ccc(N(C)C)cc3)C2=O)c1	0.733 (active)
COC(=O)C1CC(OCc2ccccc2)C1 (stereo not given)	0.97
COc1ccc(N2C(=O)C=CC2=O)c([N+](=O)[O-])c1	0.622 (active)
Cc1cc(C)c(NC(=O)C(=O)NCC(C)O)c(C)c1 (stereo not given)	1.01
O=C(O)CC1S/C(=N\N=C/c2ccccc2O)N(c2ccc(O)cc2)C1=O (stereo not given)	1.05
O=C(NCCCN1CCOCC1)C(=O)Nc1ccc(F)cc1	1.06
O=C(/C=C/c1ccccc1)NC(=S)Nc1ccc([N+](=O)[O-])cc1	1.02
CCOC(=O)c1sc(NC(=O)c2ccc(OC)cc2)c(C(=O)OCC)c1C	1.02
CCN1C(=O)/C(=C\c2cn(Cc3ccc(F)cc3)c3ccccc23)SC1=S	1.07
COc1ccc(C(=O)Nc2ccccc2)cc1NC(=O)C(C)Oc1ccccc1 (stereo not given)	0.898
O=C(/C=N/O)NCCCNCc1ccccc1	1.03
CCOc1ccccc1NC(=O)/C=C/c1ccc(Cl)cc1	1.34 (active)
CCC(=O)NC(N)=Nc1nc(C)c2cc(C)cc(C)c2n1	1.11
Cc1cccc(NC(=O)/C=C/c2ccc(F)cc2)c1	0.934
Cc1ccc(OCC(=O)Nc2cc([N+](=O)[O-])ccc2Cl)cc1	1.03

Structure (SMILES)	fluorescence interference ratio
C=CCOC(=O)C1=C(C)NC(C)=C(C(=O)OCC=C)C1c1cccs1	0.9
O=C(CCN1C(=O)/C(=C/c2ccccc2)SC1=S)Nc1cccc(Cl)c1	1.04
COc1ccc(N(CC(=O)NCc2ccncc2)S(=O)(=O)c2ccc(C)cc2)cc1	0.919
C=CCN1C(=O)/C(=C/c2ccccc2OCc2ccc([N+](=O)[O-])cc2)SC1=S	1.07
COc1ccc(OC)c(N2C(=O)NC(=O)C(=Cc3ccc(C)o3)C2=O)c1	1.1
COC(=O)C1=C(C)N=c2s/c(=C/c3ccccc3OC(C)=O)c(=O)n2C1c1ccc(OC(C)=O)cc1 (stereo not given)	0.949
O=C(CSc1nnc(-c2ccc(Br)cc2)o1)OCc1ccccc1	0.95
COc1ccc(NC(=O)c2cccc(Cl)c2Cl)cc1OC	0.784 (active)
O=C(Nc1ccncc1)c1cc2ccccc2o1	0.446 (active)
CC1=C(C(=O)OC(C)C)C(c2ccc(Cl)c(Cl)c2)N2C(=O)CCSC2=N1 (stereo not given)	0.92
S=C(Nc1ccccc1)Nc1ccccc1NC(=S)Nc1ccccc1	1.03
CC12OC3(CCCCC3)C(C)(OC13CCCCC3)O2	0.781 (active)
Cc1cc(OCC(=O)Nc2c(C)cccc2C)ccc1Cl	0.96
N#Cc1c(SCC(=O)c2ccc(Cl)cc2)nc2c(c1-c1ccco1)CCCC2	0.953
C=C(C)Cn1c(-c2ccc([N+](=O)[O-])cc2)n[nH]c1=S	1.03
COc1ccc(CCNc2cc(N3CCOCC3)ccc2[N+](=O)[O-])cc1OC	0.856
COc1ccc(N(CC(=O)Nc2ccc(C(C)C)cc2)S(=O)(=O)c2ccc(C)cc2)c(OC)c1	1.04
CCC(=O)Nc1ccc(-c2nc3ccccc3o2)cc1	0.946
COc1ccc(NC(=O)C(=O)NCc2ccccn2)c(OC)c1	1.03
COc1ccc(C2=NN(C(C)=O)C(c3ccccc3)C2)cc1 (stereo not given)	1.05
COc1ccc(Br)cc1C(=O)Nc1cccc(-c2nc3ccccc3[nH]2)c1	0.978
CC(C)Oc1ccc(/C=C(/NC(=O)c2ccccc2)C(=O)Nc2ccccc2)cc1	1.01
COc1ccc(/C=C2\C(=O)NC(=S)N(c3ccc(Br)cc3)C2=O)cc1	1.05
C/C(=N/NS(=O)(=O)c1ccccc1)c1cccc(Br)c1	1.04

Structure (SMILES)	fluorescence interference ratio
CCOC(=O)c1ccc(NC(=O)c2cc(OCC)cc(OCC)c2)cc1	1.01
CCOCCOCCC(C(=O)O)P(=O)(c1ccccc1)c1ccccc1 (stereo not given)	0.631 (active)
COc1ccc(C(=O)/C=C/Nc2ccc(S(=O)(=O)N=C(N)N)cc2)cc1OC	0.963
CN1C(=O)/C(=C\c2ccccc2OCCOc2ccc(Br)cc2)SC1=S	1.14
CC1(C(=O)Nc2ccccc2Cl)CC2c3ccccc3C1c1ccccc12 (stereo not given)	0.972
CCOC(=O)C1=C(C)N=c2s/c(=C/c3ccc(C(=O)OC)cc3)c(=O)n2C1c1ccc(OC(C)=O)cc1 (stereo not given)	1.07
Cc1cccc(OCC(=O)Nc2ccc(Cl)c(C(F)(F)F)c2)c1	1.07
CCOc1cc(/C=C(\C#N)c2nc3ncc(Br)cc3[nH]2)ccc1O	0.791 (active)
Cc1ccc(C(=O)Nc2ccc(Cl)cn2)cc1[N+](=O)[O-]	1.02
Cc1ccc(C(=O)Nc2cccc(-c3nc4ccccc4o3)c2C)cc1	0.985
O=C(c1ccc(S(=O)(=O)N2CCOCC2)cc1)N1CCN(c2ccccc2)CC1	0.907
CCc1ccccc1NC(=O)/C(=C/c1ccccc1)c1ccccc1	0.606 (active)
Cc1cccc(NC(=O)COc2ccc3ccccc3c2)c1C	1.12
NS(=O)(=O)c1ccc(CNC(=O)c2ccc(Cl)cc2[N+](=O)[O-])cc1	0.985
Cc1ccccc1CC1S/C(=N/N=C\c2ccc(N(C)C)cc2)NC1=O (stereo not given)	0.981
O=c1oc2cc(OC/C=C/c3ccccc3)ccc2c2ccccc12	1.11
CCOc1ccc(C(=O)Nc2cc3nn(-c4ccc(C)cc4)nc3cc2C)cc1[N+](=O)[O-]	1.04
COc1cc(C=C2C(=O)NC(=O)NC2=O)ccc1OCCOc1ccc([N+](=O)[O-])cc1	0.699 (active)
COC(=O)C1=C(C)NC2=C(C(=O)c3ccccc32)C1c1cc2c(cc1Br)OCO2 (stereo not given)	1.02
COCCOC(=O)c1c(C)oc2ccc(OCC(N)=O)cc12	1.05
CCN1C(=O)/C(=C\c2ccc(OCc3ccccc3Cl)cc2)SC1=S	0.997
Cc1cccc(C(=O)Nc2cccc(NC(=O)COc3ccccc3Cl)c2)c1	0.946
COc1ccc(OC)c(S(=O)(=O)N2CCC(Cc3ccccc3)CC2)c1	0.968
CC(C)(C)NC(=O)CN(c1cccc(C(F)(F)F)c1)S(C)(=O)=O	1.05

Structure (SMILES)	fluorescence interference ratio
CCOC(=O)CSc1nnc(-c2cccc(Br)c2)o1	1.15
COc1ccc(C2CC(C(F)(F)F)n3nc(C(=O)N4CCN(c5ccc(F)cc5)CC4)c(Cl)c3N2)cc1 (stereo not given)	0.951
COCCCNC(=O)C(=O)NCCc1ccc(OC)c(OC)c1	0.956
Cc1ccc(NC(=O)c2ccc(NC(=O)c3ccc(Cl)cc3Cl)cc2)cc1	0.959
CC1CCN(c2ccc([N+](=O)[O-])c(SCCO)c2)CC1	0.613 (active)
CCc1ccc2oc(-c3ccc(NC(=O)c4ccccc4[N+](=O)[O-])cc3)nc2c1	0.659 (active)
CCOC(=O)c1ccc(NC(=O)CN(c2cccc([N+](=O)[O-])c2)S(=O)(=O)c2ccccc2)cc1	0.663 (active)
Cc1nn(-c2ccc(I)cc2)c(C)c1-c1cccc([N+](=O)[O-])c1	0.947
CCOC(=O)c1sc(NC(=O)COc2ccc(C)cc2C)c(C(=O)OCC)c1C	0.985
O=C1/C(=C\c2cccc(Br)c2)SC(=S)N1c1cccc(C(F)(F)F)c1	0.626 (active)
COc1cc(C(=O)N2CCC(Cc3ccccc3)CC2)c([N+](=O)[O-])cc1OC	0.65 (active)
CCC(C)c1ccc(NC(=O)c2ccc([N+](=O)[O-])cc2)cc1 (stereo not given)	1.06
CCN(CC)c1ccc(/C=C2\C(=O)NC(=O)N(C)C2=O)cc1	1.29 (active)
CCOc1ccccc1NC(=O)Cc1ccccc1	1.03
COc1cccc(C2C(C(=O)Nc3ccccc3)=C(C)N=c3s/c(=C\c4c[nH]c5ccccc45)c(=O)n32)c1 (stereo not given)	1.04
COc1ccc(C2=CC=C(c3ccc(OC)cc3)C2)cc1	0.865
COc1ccccc1C(=O)N=Nc1c(O)n(C)c2ccccc12	1.03
COc1cc(/C=C2/C(=O)NC(=O)N(c3ccc(C)cc3)C2=O)ccc1OCCOc1ccc([N+](=O)[O-])cc1	0.823
COc1ccc(Cl)cc1C(=O)N1CCN(c2cccc(Cl)c2)CC1	0.934
CCCOc1ccc(C(=O)Nc2ccc(-c3nc4ccccc4o3)c(O)c2)cc1	1.03
Cc1cc(C)c(C(O)=Cc2nc3ccccc3[nH]c2=O)c(C)c1	1.05
COc1cc(NC(=O)c2cnn3c2NC(c2cccs2)CC3C(F)(F)F)c(OC)cc1Cl (stereo not given)	0.659 (active)
C=CCOc1ccccc1C=C1C(=O)NC(=O)NC1=O	0.999
